Measured values reported in PubChem BioAssay AID1159580 (chemical genetic matrix, 2015).
The whole screen tested about 5,500 compounds, of which about 2,000 (36%) were called active. Not shown: some 18% with an inconclusive outcome. No stated cut-off is given here; in the data, active means normalized growth mostly below about 0.91 (no sharp cut-off); inconclusive means no clear call, values can overlap the other calls; inactive means mostly above about 0.92. The list shows a part of the results.

Assay: chemical genetic growth profiling, strain panel (AID 1159580);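 further: tested at 20 µM; growth read once vehicle control cultures reached saturation at 30 °C; 1 = growth at the plate median or of vehicle wells; lower values mean less growth of the strain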
Conditions: growth OD

Measured: normalized growth

O=c1c(-c2ccc3c(c2)OCO3)coc2cc(O)ccc12
inactive: S. cerevisiae deletion strains, locus YJR043C, strain POL32, active compounds read low 1 | S. cerevisiae deletion strains, locus YJR075W, strain HOC1, active compounds read low 1.02 | S. cerevisiae deletion strains, locus YKL009W, strain mrt4, active compounds read low 0.963 | S. cerevisiae deletion strains, locus YKL068W, active compounds read low 0.994 | S. cerevisiae deletion strains, locus YKL085W, strain MDH1 (second series), active compounds read low 0.995 | S. cerevisiae deletion strains, locus YKL085W, strain MDH1, active compounds read low 0.995 | S. cerevisiae deletion strains, locus YKL160W, strain elf1, active compounds read low 0.983 | S. cerevisiae deletion strains, locus YKL190W, strain CNB1, active compounds read low 1 | S. cerevisiae deletion strains, locus YKR001C, strain vps1, active compounds read low 0.969 | S. cerevisiae deletion strains, locus YKR026C, strain gcn3, active compounds read low 0.98 | S. cerevisiae deletion strains, locus YKR091W, strain srl3, active compounds read low 0.998 | S. cerevisiae deletion strains, locus YLL001W, strain dnm1, active compounds read low 0.977 | S. cerevisiae deletion strains, locus YLL026W, active compounds read low 0.989 | S. cerevisiae deletion strains, locus YLL041C, strain sdh2, active compounds read low 0.995 | S. cerevisiae deletion strains, locus YLR027C, strain aat2, active compounds read low 0.987 | S. cerevisiae deletion strains, locus YLR039C, strain RIC1, active compounds read low 0.969 | S. cerevisiae deletion strains, locus YLR058C, strain SHM2, active compounds read low 0.994 | S. cerevisiae deletion strains, locus YLR102C, strain apc9, active compounds read low 0.987 | S. cerevisiae deletion strains, locus YLR221C, strain rsa3, active compounds read low 0.994 | S. cerevisiae deletion strains, locus YLR258W, strain gsy2, active compounds read low 0.981 | S. cerevisiae deletion strains, locus YLR262C, strain YPT6 (second series), active compounds read low 0.957 | S. cerevisiae deletion strains, locus YLR262C, strain YPT6, active compounds read low 0.994 | S. cerevisiae deletion strains, locus YLR268W, strain sec22, active compounds read low 0.981 | S. cerevisiae deletion strains, locus YLR320W, strain mms22, active compounds read low 0.957 | S. cerevisiae deletion strains, locus YLR330W, strain CHS5, active compounds read low 1 | S. cerevisiae deletion strains, locus YLR342W, strain FKS1 (second series), active compounds read low 0.981 | S. cerevisiae deletion strains, locus YLR342W, strain FKS1, active compounds read low 0.98 | S. cerevisiae deletion strains, locus YLR357W, strain rsc2, active compounds read low 0.965 | S. cerevisiae deletion strains, locus YLR370C, strain arc18, active compounds read low 1 | S. cerevisiae deletion strains, locus YLR371W, strain rom2, active compounds read low 0.981 | S. cerevisiae deletion strains, locus YLR384C, strain iki3, active compounds read low 0.971 | S. cerevisiae deletion strains, locus YLR418C, strain cdc73, active compounds read low 0.984 | S. cerevisiae deletion strains, locus YML016C, strain PPZ1, active compounds read low 0.985 | S. cerevisiae deletion strains, locus YML032C, strain rad52, active compounds read low 0.969 | S. cerevisiae deletion strains, locus YML120C, strain ndi1, active compounds read low 0.995 | S. cerevisiae deletion strains, locus YML124C, strain tub3, active compounds read low 0.976 | S. cerevisiae deletion strains, locus YMR058W, strain fet3, active compounds read low 1 | S. cerevisiae deletion strains, locus YMR078C, strain ctf18, active compounds read low 0.967 | S. cerevisiae deletion strains, locus YMR125W, strain sto1, active compounds read low 0.986 | S. cerevisiae deletion strains, locus YMR129W, active compounds read low 0.997 | S. cerevisiae deletion strains, locus YMR205C, strain PFK2, active compounds read low 0.978 | S. cerevisiae deletion strains, locus YMR223W, strain ubp8, active compounds read low 0.976 | S. cerevisiae deletion strains, locus YMR231W, strain pep5, active compounds read low 1 | S. cerevisiae deletion strains, locus YMR263W, strain SAP30, active compounds read low 1.01 | S. cerevisiae deletion strains, locus YMR307W, strain GAS1, active compounds read low 0.974 | S. cerevisiae deletion strains, locus YNL067W, strain RPL9B, active compounds read low 1.03 | S. cerevisiae deletion strains, locus YNL071W, strain lat1, active compounds read low 0.996 | S. cerevisiae deletion strains, locus YNL128W, strain TEP1, active compounds read low 1.02 | S. cerevisiae deletion strains, locus YNL153C, strain GIM3, active compounds read low 1.01 | S. cerevisiae deletion strains, locus YNL209W, strain ssb2, active compounds read low 0.987 | S. cerevisiae deletion strains, locus YNL233W, strain BNI4, active compounds read low 0.997 | S. cerevisiae deletion strains, locus YNL248C, strain rpa49, active compounds read low 0.987 | S. cerevisiae deletion strains, locus YNL250W, strain rad50, active compounds read low 0.989 | S. cerevisiae deletion strains, locus YNL271C, strain bni1, active compounds read low 0.992 | S. cerevisiae deletion strains, locus YNL298W, strain CLA4, active compounds read low 0.981 | S. cerevisiae deletion strains, locus YNL307C, strain MCK1, active compounds read low 0.948 | S. cerevisiae deletion strains, locus YNL322C, strain KRE1 (second series), active compounds read low 0.992 | S. cerevisiae deletion strains, locus YNL322C, strain KRE1, active compounds read low 0.999 | S. cerevisiae deletion strains, locus YNR049C, strain mso1, active compounds read low 0.996 | S. cerevisiae deletion strains, locus YNR052C, strain pop2, active compounds read low 0.975 | S. cerevisiae deletion strains, locus YOL006C, strain TOP1, active compounds read low 1.01 | S. cerevisiae deletion strains, locus YOL012C, strain htz1 1.06 | S. cerevisiae deletion strains, locus YOL147C, strain pex11, active compounds read low 0.976 | S. cerevisiae deletion strains, locus YOR001W, strain rrp6, active compounds read low 0.991 | S. cerevisiae deletion strains, locus YOR061W, strain CKA2, active compounds read low 0.981 | S. cerevisiae deletion strains, locus YOR069W, strain VPS5, active compounds read low 0.991 | S. cerevisiae deletion strains, locus YOR070C, strain gyp1, active compounds read low 0.99 | S. cerevisiae deletion strains, locus YOR080W, strain dia2, active compounds read low 0.981 | S. cerevisiae deletion strains, locus YOR083W, strain WHI5, active compounds read low 1 | S. cerevisiae deletion strains, locus YOR106W, strain vam3, active compounds read low 0.986 | S. cerevisiae deletion strains, locus YOR136W, strain idh2, active compounds read low 0.985 | S. cerevisiae deletion strains, locus YOR144C, strain elg1, active compounds read low 0.98 | S. cerevisiae deletion strains, locus YOR184W, strain ser1, active compounds read low 0.994 | S. cerevisiae deletion strains, locus YOR265W, strain rbl2, active compounds read low 0.991 | S. cerevisiae deletion strains, locus YOR270C, strain vph1, active compounds read low 1.02 | S. cerevisiae deletion strains, locus YOR290C, strain snf2, active compounds read low 0.958 | S. cerevisiae deletion strains, locus YOR316C, strain cot1, active compounds read low 0.976 | S. cerevisiae deletion strains, locus YPL051W, strain arl3, active compounds read low 0.99 | S. cerevisiae deletion strains, locus YPL055C, strain LGE1, active compounds read low 1.03 | S. cerevisiae deletion strains, locus YPL078C, strain atp4, active compounds read low 0.995 | S. cerevisiae deletion strains, locus YPL106C, strain sse1, active compounds read low 0.97 | S. cerevisiae deletion strains, locus YPL240C, strain hsp82, active compounds read low 0.988 | S. cerevisiae deletion strains, locus YPL241C, strain CIN2, active compounds read low 0.999 | S. cerevisiae deletion strains, locus YPR119W, strain clb2, active compounds read low 0.985 | S. cerevisiae deletion strains, locus YPR141C, strain kar3, active compounds read low 0.986 | S. cerevisiae deletion strains, locus YPR163C, strain tif3, active compounds read low 0.978 | S. cerevisiae deletion strains, locus YPR167C, strain met16, active compounds read low 0.982 | S. cerevisiae deletion strains, strain wtn01, active compounds read low 0.983 | S. cerevisiae strains, strain wild type, active compounds read low 0.995
